Assay outcomes deposited in PubChem BioAssay by National Center for Advancing Translational Sciences (NCATS).
Compounds with a hit are over-represented: about 2.7% of the library has one in this group of screens.
LDHA block = blocks human lactate dehydrogenase A; purified LDHA, NADH/diaphorase-resazurin fluorescence; stronger effect = lower value; activity change, % (values are at about 110 or 230 µM); hit rate 0.15% among 480,000; in the data active = activity change below about -30%; inconclusive = mostly about -25% to -30%;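 also: plate controls were DMSO wells for no effect and wells without enzyme for full effect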
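Resorufin fluorescence (ex540/em590), read at 0 and 20 min after diaphorase/resazurin addition, reports the NADH left after a 5 min room-temperature reaction of 2 nM human LDH5 with 0.06 mM NADH and 0.2 mM pyruvate.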
Nrf2 block = Nrf2 pathway inhibition; A549 ARE-Fluc reporter, luciferase luminescence, 18-24 h; Potency, µM (series often up to 46 µM), inactives show at the top dose activity change, negative = inhibition, usual class: inhibitors; hit rate 2.1% among 360,000; also: potency is read from the fitted curve at half-maximal effect; % is scaled to controls: 0 for no effect and ±100 for the full control effect; nearly all actives have a fitted effect of over 60% in size
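A549 ARE_Fluc cells (5000/well, 5% FBS OPTI-MEM) pre-incubated 2 h, then treated with compounds 18-24 h at 37C/5% CO2 in concentration-response. CellTiter-Fluor viability read first; BugLite luciferase luminescence after 15 min at room temperature gives Nrf2 activity.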
Nrf2 ARE act = activators of Nrf2 (ARE) signaling. AREc32 ARE-luciferase reporter (MCF7-derived line), luminescence, 24 h. AID 624171. Potency, µM (top dose mostly 46.1 µM), without a hit: at the highest dose activation, actives largely listed as activators. hit rate 0.31% among 410,000; also: potency is read from the fitted curve at half-maximal effect; % of control where 0% means no effect; nearly all actives have a fitted effect of over 65% in size
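ARE activation measured as luciferase luminescence (Steady-Glo, 30 min RT) in AREc32_Fluc cells after 24 hr compound exposure at 37 deg C, 5% CO2; cells seeded overnight at 1000/well in OPTI-MEM, 5% FBS.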
IDH1 R132H inh = human IDH1 R132H inhibition. O75874. IDH1-R132H enzyme, NADPH consumption, diaphorase/resazurin fluorescence. Potency, µM (series often up to 76.6 µM), without a hit: at the highest dose activity change, negative = inhibition, actives largely listed as inhibitors. hit rate 0.093% among 390,000. AID 602179; also: potency is read from the fitted curve at half-maximal effect; % is scaled to controls: 0 for no effect and ±100 for the full control effect; nearly all actives have a fitted effect of over 65% in size
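IDH1-R132H (0.5 ug/mL dispensed) in pH 7.5 Tris buffer was preincubated 30 min with compound, then given a substrate mix of 0.016 mM NADPH and 2 mM alpha-KG for 80 min at room temperature; remaining NADPH was read by diaphorase/resazurin fluorescence.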
A549 tox = A549 cytotoxicity, counter-screen for Nrf2 inhibitors; A549 ARE-Fluc cells, CellTiter-Fluor viability, 18-24 h; Potency, µM (doses to about 46 µM), without a hit: top-dose activity change, negative = cytotoxicity, actives largely listed as inhibitors; AID 504648; hit rate 0.16% among 390,000; also: potency is read from the fitted curve at half-maximal effect; % is scaled to controls: 0 for no effect and ±100 for the full control effect
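Cytotoxicity counterscreen: CellTiter-Fluor fluorescence was measured in A549 ARE_Fluc cells after 18-24 h of compound exposure in a concentration series. The subsequent BugLite luminescent read reports ARE-luciferase activity.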
12-LOX inh = blocks human arachidonate 12S-lipoxygenase; P18054; purified 12hLO, xylenol orange hydroperoxide absorbance; Potency, µM (titrated, usually from 108 µM), for inactives: top-dose activity change, negative = inhibition, most hits filed as inhibitors; hit rate 1.1% among 580,000; AID 1671190; also: potency is read from the fitted curve at half-maximal effect; % is scaled to controls: 0 for no effect and ±100 for the full control effect
Target sequence (P18054 whole entry, looked up): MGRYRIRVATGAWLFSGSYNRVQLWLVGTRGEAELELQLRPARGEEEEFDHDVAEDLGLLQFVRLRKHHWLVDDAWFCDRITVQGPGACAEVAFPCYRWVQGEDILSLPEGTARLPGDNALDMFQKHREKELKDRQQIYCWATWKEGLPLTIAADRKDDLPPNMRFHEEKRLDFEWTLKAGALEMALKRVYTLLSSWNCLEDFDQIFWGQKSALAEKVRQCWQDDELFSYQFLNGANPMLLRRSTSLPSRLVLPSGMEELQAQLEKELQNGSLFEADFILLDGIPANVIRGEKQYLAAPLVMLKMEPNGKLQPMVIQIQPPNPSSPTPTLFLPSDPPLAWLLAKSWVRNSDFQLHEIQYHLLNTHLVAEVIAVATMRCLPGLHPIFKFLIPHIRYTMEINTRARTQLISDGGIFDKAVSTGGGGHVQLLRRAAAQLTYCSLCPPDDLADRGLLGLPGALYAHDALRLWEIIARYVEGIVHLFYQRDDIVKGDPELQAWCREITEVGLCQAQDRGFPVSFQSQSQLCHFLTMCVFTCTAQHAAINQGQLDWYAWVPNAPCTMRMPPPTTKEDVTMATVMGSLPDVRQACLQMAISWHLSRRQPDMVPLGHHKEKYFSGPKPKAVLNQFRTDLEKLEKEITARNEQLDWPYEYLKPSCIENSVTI
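Hydroperoxide product was detected by ferrous iron/xylenol orange as the 573 to 405 nm absorbance ratio. Arachidonic acid at 40 uM (final) was turned over for 30 min at room temperature by 150 nM human 12hLO, pH 7.0 Hepes buffer, after 15 min compound preincubation.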
The depositor's hits bear a star; i = inactive; ? = inconclusive; / = no result shown; ! = not confirmed by another sample; [ ] = remark or other dose. Unless noted, calls follow the shape of the dose curve; as a rule, active = well fitted curve in the direction sought with a large enough effect; inconclusive = small, poorly fitted or top-dose-only effect, or another doubt; inactive = no such curve, though single readings can be large; an effect the other way counts as inactive or inconclusive.

SMILES | LDHA block | Nrf2 block | Nrf2 ARE act | IDH1 R132H inh | A549 tox | 12-LOX inh
CCN1CCN(c2nc(SC)nc3sc4c(c23)CC(C)(C)OC4)CC1 | -5 | 12% | 3% | -2% | -1% | 233%
CNC(=S)N/N=C/c1cn(CCOc2ccccc2OC)c2ccccc12 | -2 | -6% | 10% | 4% | -2% | ?
Cc1ccc(/C(=N/Nc2nc3ccccc3s2)C2=C(O)c3ccccc3C2=O)cc1 | -6 | -22% | 2% | 7% | -8% | 3.5µM*
NC(=S)NN=C1CCCCCCCCCC1 | -6 | ? | 7% | 0% | 6% | 45µM*
CN1CCN(S(=O)(=O)c2ccc(N(C)CCOc3cccc(Cl)c3)nc2)CC1 | -3 | / | / | / | / | ?
COc1ccc(NC(=O)Nc2cccc(OC)c2)cc1 | -3 | 26% | 0% | 8% | 8% | 20%
Cc1noc(C)c1CSc1nc2ccccc2nc1NS(=O)(=O)c1ccc(Cl)cc1 | -6 | 9.2µM* | 0% | -9% | ? | /
Cc1cccn2c(=O)c(C(=O)NC(C)c3ccccc3)c(O)nc12 (stereo not given) | 12 | 6.5µM* | 0% | -28% | ? | ?
Cc1ccc(S(=O)(=O)c2c(N)n(Cc3ccco3)c3nc4ccccc4nc23)cc1 | 0 | 18µM* | 3% | 0% | / | ?
COC(=O)c1occc1/C=C/C(=O)c1ccc(C#N)cc1 | 7 | / | / | / | / | 43%
COc1cccc(-c2nc(-c3nc4ccccc4s3)cs2)c1OC | 3 | / | / | / | / | 5µM*
O=S(=O)(c1ccccc1)N1CCN(CCc2ccccc2)CC1 | -2 | ? | 0% | 6% | 0% | 14%
CC(C)(C)N(CC#CCC(O)(c1ccccc1)c1ccccc1)CCO | 2 | 17% | 0% | 1% | -2% | 7.9µM*
Cc1cc(C(C)(C)C)ccc1OCC(O)Cn1nc(-c2cccs2)oc1=O (stereo not given) | 2 | / | / | / | / | ?
O=C(NCc1cccc(Cl)c1)c1ccc(-n2ccnc2)c2ccoc12 | -1 | / | 2%[9.22 µM] | / | / | 40µM*
O=C(CSc1ccccc1Cl)NC(=O)C1CCCCC1 | -2 | / | / | / | / | 4%
Cc1oc(-c2ccccc2)nc1CN(CC(N)=O)C(C)C | 2 | / | / | / | / | -1%
C[N+](C)(CC#Cc1ccccc1)CC#Cc1ccccc1 | 9 | / | / | / | / | 1%
Cc1nc(SCc2coc(-c3ccc(F)cc3)n2)n[nH]1 | 0 | / | / | / | / | ?
CCC(=O)Nc1c2c(nn1-c1ccc(OC)cc1)CSC2 | -4 | -12% | 0% | 6% | 0% | 6%
NS(=O)(=O)c1ccc(N/N=C/c2ccccc2C(F)(F)F)c([N+](=O)[O-])c1 | -14 | / | / | / | / | -5%
CN1c2ccsc2/C(=N/Nc2ccc(F)cc2)CS1(=O)=O | -5 | ? | 13µM* | -3% | -18% | ?
CC(C)=C1C(=O)NN(c2ccc(C)c(Cl)c2)C1=O | 7 | -11% | 3% | -3% | 0% | 50µM*
CC1CCCCC1NC(=O)C1CCN(c2c3c(nc4ncnn24)CCC3)CC1 (stereo not given) | -5 | -13% | 0% | 7% | -7% | 0%
Cc1noc(C)c1COc1ccccc1C(=O)N1CCN(S(=O)(=O)c2ccccc2Br)CC1 | 4 | 11% | -2% | 2% | -19% | 24%
SMILES | LDHA block | Nrf2 block | Nrf2 ARE act | IDH1 R132H inh | A549 tox | 12-LOX inh
CCCCc1cc(=O)oc2c(CN(C)C)c(O)ccc12 | 3 | 1% | -1% | 8% | 24% | -18%
O=C(C1CCCN(S(=O)(=O)c2ccc(Br)s2)C1)N1CCCCCC1 (stereo not given) | 2 | / | 0% | 1% | 4% | 33%
COCCCn1cc(CN2CC(N3CCN(Cc4cccc(C)c4)CC3)CS2(=O)=O)nn1 (stereo not given) | -2 | / | -1% | / | / | 11µM*
COc1ccc(C(=O)OCC(=O)c2sc3ccccc3c2C)cc1OC | -1 | / | / | / | / | -8%
CSc1nc(N)nc(SCC(=O)Nc2ccc(Cl)cc2)c1C#N | -3 | 15µM* | 17% | 0% | ? | -8%
COc1cccc(C(=O)Nc2nnc(CCc3ccccc3)s2)c1 | 0 | / | / | / | / | -2%
C#CCN(C[C@@H]1[C@@H](OC(=O)Nc2cccs2)[C@@H](OC(=O)Nc2cccs2)Cn2c(=O)n(CCCCCC)c(=O)n21)S(=O)(=O)c1ccc(C)cc1 | -8 | / | 3% | 2% | / | 10µM*
Cc1nc(N2CCN(C(=O)c3ccco3)CC2)c2oc3ccccc3c2n1 | -4 | 21µM* | 0% | 0% | -13% | 341%
CC(=O)c1c(C)[nH]c(C(=O)/C(C#N)=C\c2ccc(F)cc2)c1C | 0 | / | / | / | / | 35µM*
Cn1c(COc2ccc(Cl)cc2Cl)n[nH]c1=S | 0 | / | / | / | / | ?
Cc1ccc(NS(=O)(=O)c2cc(NC(=O)c3ccc4c(c3)NC(=O)CS4)ccc2C)c(C)c1 | -8 | 18µM* | 3% | -4% | ? | ?
COC(=O)c1ccsc1NC(=O)CCS(=O)(=O)c1ccc(Cl)cc1 | -1 | 3% | 16µM* | 2% | -2% | ?
N#CCCn1cc(-c2csc(NC3CCCC3)n2)c2ccccc21 | 15 | / | / | / | / | 6.3µM*
COC(=O)c1cc(-c2ccco2)nc2ccccc12 | -6 | / | / | / | / | 14µM*
Cc1cc2oc3c(c(=O)c2cc1C)C(c1cccc(Br)c1)N(Cc1ccco1)C3=O (stereo not given) | -4 | 8.2µM* | 0% | -2% | -18% | -25%
Cc1ccccc1N1Cc2c(NCCCc3ccccc3)ncnc2N(C)CC1=O | / | / | / | / | / | 4%
CCC(CC)C(NC(=O)Cc1ccccc1F)c1cccs1 (stereo not given) | 2 | / | / | / | / | ?
CCN(CC)Cc1nc(C2(O)CCN(C(=O)Nc3ccc(F)cc3)CC2)cs1 | / | / | / | / | / | 1%[176 µM]
C/C(=N\OCC(=O)Nc1ccc2c(c1)OCCO2)c1ccc2c(c1)OCCO2 | -4 | 18µM* | 0% | 3% | -14% | -6%
O=C(Nc1cc(S(=O)(=O)N2CCOCC2)ccc1N1CCCCC1)c1ccccc1 | -12 | -1% | 3% | 0% | 4% | 417%
FC(F)(F)c1ccccc1-c1nc(NCc2cccnc2)c2ccccc2n1 | / | / | / | / | / | 45µM*
Cc1ccc(-c2cn3c(=O)cc(C)[nH]c3n2)cc1 | -15 | 5.8µM* | 0% | 7% | -15% | 0%
CC1(C)CC(CCN2CCCCC2)(c2cccc(C(F)(F)F)c2)CCO1 (stereo not given) | 0 | / | / | / | / | 1.8µM*
